# PubChem BioAssay (EPA / NIEHS)
# Calls of active or inactive are those of the source. The calls were made as follows: active = hit-call score of the fitted dose curve at least 0.9, where 1 is the maximum; inactive = score below 0.9.
# Assays:
# [1] = ATG_CRE_CIS: Attagene CIS-FACTORIAL HepG2 Assay for human cAMP Responsive Element (CRE) binding protein 3 (AID 2282926); conditions: HepG2 CRE cis-reporter, Attagene multiplexed mRNA; actives raise or lower the signal
# Outline: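 Readout: fluorescently labelled reporter transcripts resolved by capillary electrophoresis after RT-PCR, taken 24 h post-dosing in transfected HepG2. Endogenous transcription factor activity drives each cis-element reporter; gain or loss of signal fitted relative to DMSO control.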
# [2] = target: CCAAT/enhancer-binding protein beta (Homo sapiens) (UniProt P17676); assay: ATG_C_EBP_CIS: Attagene CIS-FACTORIAL HepG2 Assay for human CCAAT/Enhancer Binding Protein (C/EBP) beta (AID 2282927); conditions: HepG2 Attagene cis-factorial transcription factor reporter; actives raise or lower the signal
# Chain of CCAAT/enhancer-binding protein beta (Homo sapiens) (P17676 whole entry, looked up): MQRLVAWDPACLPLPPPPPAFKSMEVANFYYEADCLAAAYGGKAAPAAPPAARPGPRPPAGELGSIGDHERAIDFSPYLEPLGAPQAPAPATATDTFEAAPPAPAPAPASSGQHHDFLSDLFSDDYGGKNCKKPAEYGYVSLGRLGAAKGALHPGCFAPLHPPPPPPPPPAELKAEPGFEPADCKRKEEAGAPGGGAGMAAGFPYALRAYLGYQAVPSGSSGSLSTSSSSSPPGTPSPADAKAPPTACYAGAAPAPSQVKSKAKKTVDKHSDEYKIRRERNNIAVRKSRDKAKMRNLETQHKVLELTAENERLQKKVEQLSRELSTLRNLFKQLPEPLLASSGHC
# Outline: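 Changes in reporter mRNA, rather than exogenous chimeric receptor activity, reflect native C/EBP signalling in transfected HepG2 cells dosed for 24 h; transcripts are detected by RT-PCR and capillary electrophoresis.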
# [3] = ATG_DR4_LXR_CIS: Attagene CIS-FACTORIAL HepG2 Assay for human Liver X Receptor (LXR), DR4 submotif (AID 2282929); conditions: HepG2 Attagene DR4 cis-reporter, mRNA transcription; actives raise or lower the signal
# Outline: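 Measures endogenous transcription factor activity via a DR4-driven reporter transcript in human HepG2 cells. Compounds incubated 24 h; mRNA quantified by RT-PCR and capillary electrophoresis, analysed as gain or loss of signal versus DMSO.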
# [4] = target: Aryl hydrocarbon receptor (Homo sapiens) (UniProt P35869); assay: ATG_Ahr_CIS: Attagene CIS-FACTORIAL HepG2 Assay for human Aryl Hydrocarbon Receptor (Ahr) (AID 2282930); conditions: HepG2 AhR cis-factorial reporter transcription; actives raise or lower the signal
# Chain of Aryl hydrocarbon receptor (Homo sapiens) (P35869 whole entry, looked up): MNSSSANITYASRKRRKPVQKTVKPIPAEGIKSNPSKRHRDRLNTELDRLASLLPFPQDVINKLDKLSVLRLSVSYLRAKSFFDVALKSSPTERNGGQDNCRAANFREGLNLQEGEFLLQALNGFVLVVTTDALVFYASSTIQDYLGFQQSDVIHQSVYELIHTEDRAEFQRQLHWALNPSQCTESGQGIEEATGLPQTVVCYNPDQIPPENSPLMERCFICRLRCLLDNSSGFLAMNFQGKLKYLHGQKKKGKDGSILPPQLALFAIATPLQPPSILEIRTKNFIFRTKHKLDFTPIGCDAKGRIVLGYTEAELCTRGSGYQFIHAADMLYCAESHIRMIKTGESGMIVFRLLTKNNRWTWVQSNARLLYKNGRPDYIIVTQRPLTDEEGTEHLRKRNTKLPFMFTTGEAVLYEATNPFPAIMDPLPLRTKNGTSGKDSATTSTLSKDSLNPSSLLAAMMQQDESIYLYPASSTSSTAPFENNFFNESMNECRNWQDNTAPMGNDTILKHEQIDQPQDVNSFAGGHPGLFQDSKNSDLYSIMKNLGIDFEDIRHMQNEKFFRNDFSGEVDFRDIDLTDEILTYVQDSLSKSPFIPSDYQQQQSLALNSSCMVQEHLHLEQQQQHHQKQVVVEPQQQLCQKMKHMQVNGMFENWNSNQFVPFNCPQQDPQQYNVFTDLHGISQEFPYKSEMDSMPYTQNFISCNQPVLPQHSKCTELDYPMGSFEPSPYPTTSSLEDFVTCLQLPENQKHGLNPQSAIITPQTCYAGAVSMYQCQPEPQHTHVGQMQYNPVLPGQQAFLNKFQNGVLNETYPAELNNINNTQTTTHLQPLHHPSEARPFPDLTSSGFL
# Outline: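 HepG2, transient MRTU (cis) transfection, 24 h exposure. RNA → cDNA → PCR → 6-FAM primer extension → HpaI 2 h 37 C → CE. Fit: bidirectional, DMSO baseline.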
# [5] = ATG_AP_1_CIS: Attagene CIS-FACTORIAL HepG2 Assay for human Activator Protein 1 (AP-1) (AID 2282931); conditions: HepG2 Attagene cis-factorial AP-1 reporter mRNA; actives raise or lower the signal
# Outline: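 Bidirectional concentration-response fitting against DMSO controls. Underlying signal: reporter mRNA from cis-promoter constructs in transiently transfected HepG2, measured after 24 h by RT-PCR and capillary electrophoresis.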
# [6] = ATG_AP_2_CIS: Attagene CIS-FACTORIAL HepG2 Assay for human Activator Protein 2 (AP-2) (AID 2282932); conditions: HepG2 AP-2 cis-reporter, Attagene transcription factor profiling; actives raise or lower the signal
# Outline: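 Endogenous transcription factor activity is reported through transfected multiplex reporter constructs in HepG2, after 24 h of compound exposure. Transcripts were quantified by RT-PCR and capillary electrophoresis of fluorescent fragments. Bidirectional fit against DMSO.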
# [7] = ATG_BRE_CIS: Attagene CIS-FACTORIAL HepG2 Assay for human Bone Morphogenetic Protein (BMP) Response Element (BRE) (AID 2282933); conditions: HepG2 BMP response element reporter, Attagene transcription factor profiling; actives raise or lower the signal
# Outline: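 HepG2 cells transiently transfected with multiplexed cis-element reporter units were dosed with chemical for 24 h. Reporter mRNA was measured by RT-PCR with fluorescent labelling, HpaI digestion and capillary electrophoresis; bidirectional fitting relative to DMSO.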
# [8] = target: Retinoic acid receptor alpha (Homo sapiens) (UniProt P10276); assay: ATG_DR5_RAR_CIS: Attagene CIS-FACTORIAL HepG2 Assay for human Retinoic Acid Receptor Alpha (RARE), DR5 submotif (AID 2282934); conditions: HepG2 Attagene cis-factorial RARE DR5 reporter, mRNA; actives raise or lower the signal
# Chain of Retinoic acid receptor alpha (Homo sapiens) (P10276 whole entry, looked up): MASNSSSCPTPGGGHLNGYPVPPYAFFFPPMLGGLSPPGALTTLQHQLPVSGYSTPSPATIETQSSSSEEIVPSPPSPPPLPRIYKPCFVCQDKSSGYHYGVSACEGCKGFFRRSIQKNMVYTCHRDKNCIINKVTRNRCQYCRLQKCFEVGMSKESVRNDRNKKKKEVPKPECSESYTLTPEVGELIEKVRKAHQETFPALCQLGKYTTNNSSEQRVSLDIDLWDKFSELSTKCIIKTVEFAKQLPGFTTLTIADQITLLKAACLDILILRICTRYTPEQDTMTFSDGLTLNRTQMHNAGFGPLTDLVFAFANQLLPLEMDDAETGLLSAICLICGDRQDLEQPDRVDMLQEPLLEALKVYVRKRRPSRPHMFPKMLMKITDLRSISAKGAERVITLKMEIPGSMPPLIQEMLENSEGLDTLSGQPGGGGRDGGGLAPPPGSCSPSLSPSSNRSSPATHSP
# Outline: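 HepG2, transient cis-reporter transfection, 24 h exposure. mRNA readout: RT-PCR, FAM label, HpaI cut, capillary electrophoresis. DMSO baseline, gain/loss fitting.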
# [9] = target: Transcription factor E2F1 (Homo sapiens) (UniProt Q01094); assay: ATG_E2F_CIS: Attagene CIS-FACTORIAL HepG2 Assay for human E2F Transcription Factor 1 (AID 2282935); conditions: HepG2 Attagene cis-reporter, E2F reporter RNA transcripts; actives raise or lower the signal
# Chain of Transcription factor E2F1 (Homo sapiens) (Q01094 whole entry, looked up): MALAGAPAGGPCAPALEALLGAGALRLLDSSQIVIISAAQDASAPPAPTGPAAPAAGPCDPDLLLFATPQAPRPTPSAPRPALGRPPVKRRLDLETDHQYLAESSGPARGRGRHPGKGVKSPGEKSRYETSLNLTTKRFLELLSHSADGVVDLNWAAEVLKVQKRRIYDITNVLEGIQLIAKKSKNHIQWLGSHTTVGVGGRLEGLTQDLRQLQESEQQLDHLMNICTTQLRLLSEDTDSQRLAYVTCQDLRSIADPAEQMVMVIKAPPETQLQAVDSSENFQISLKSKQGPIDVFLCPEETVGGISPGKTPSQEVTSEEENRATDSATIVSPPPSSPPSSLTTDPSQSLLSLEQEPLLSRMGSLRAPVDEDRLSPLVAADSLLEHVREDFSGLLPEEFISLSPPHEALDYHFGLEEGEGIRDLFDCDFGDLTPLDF
# Outline: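 Gain or loss of reporter transcript, fitted against DMSO, reflects E2F1-driven transcription. Transiently transfected HepG2 dosed 24 h before RNA isolation. Quantified by fluorescent RT-PCR products separated by capillary electrophoresis.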
# [10] = ATG_E_Box_CIS: Attagene CIS-FACTORIAL HepG2 Assay for human Enhancer Box (E-box) (AID 2282936); conditions: HepG2 E-box cis-reporter transcription, actives raise or lower the signal
# Outline: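 E-box-driven reporter transcripts measured in transiently transfected HepG2 after 24 h exposure: RNA reverse-transcribed, PCR-amplified, fluorescently labelled, digested and resolved by capillary electrophoresis. Gain or loss relative to DMSO.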
# [11] = ATG_M_61_CIS: Attagene CIS-FACTORIAL HepG2 Assay for M61 Transcription Factor (Internal Marker) (AID 2282937); conditions: HepG2 Attagene CIS-FACTORIAL M61 internal marker reporter; actives raise or lower the signal
# Outline: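 Fluorescence from labelled cDNA fragments, separated by capillary electrophoresis, quantifies reporter induction. HepG2 cells bearing transiently transfected cis-promoter MRTUs were incubated with test chemical for 24 h; DMSO defined baseline for gain/loss fitting.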
# [12] = ATG_EGR_CIS: Attagene CIS-FACTORIAL HepG2 Assay for human Early Growth Response 1 (EGR1) (AID 2282938); conditions: HepG2 Attagene CIS-FACTORIAL EGR reporter mRNA; actives raise or lower the signal
# Outline: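 Cell-based multiplex transcription assay: HepG2 carrying transfected cis-element reporter units, 24 h chemical treatment. Fluorescence from capillary electrophoresis of RT-PCR products gives mRNA levels; fitting is bidirectional relative to DMSO.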
# [13] = ATG_M_19_CIS: Attagene CIS-FACTORIAL HepG2 Assay for M19 Transcription Factor (Internal Marker) (AID 2282939); conditions: HepG2 Attagene CIS-FACTORIAL M19 internal marker reporter; actives raise or lower the signal
# Outline: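 HepG2 cells transiently transfected with cis-regulated multiple reporter transcription units were dosed for 24 h; reporter mRNA was quantified by RT-PCR, 6-FAM primer-extension labelling, HpaI digestion and capillary electrophoresis, with bidirectional fitting against DMSO baseline.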
# [14] = ATG_ERE_CIS: Attagene CIS-FACTORIAL HepG2 Assay for Estrogen Response Element (ERE) (AID 2282940); conditions: HepG2 ERE cis-reporter, Attagene RNA transcript; actives raise or lower the signal
# Outline: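 HepG2 cells transiently transfected with cis-promoter-driven multiplexed reporter transcription units report endogenous TF activity. After 24 h compound exposure, reporter mRNA is quantified by RT-PCR with capillary electrophoresis fluorescence; bidirectional fitting versus DMSO baseline.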
# [15] = ATG_Ets_CIS: Attagene CIS-FACTORIAL HepG2 Assay for human Erythroblast Transformation Specific (ETS) (AID 2282941); conditions: HepG2 ETS cis-reporter transcription, actives raise or lower the signal
# Outline: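 RT-PCR/capillary electrophoresis fluorescence read-out of reporter mRNA; HepG2 transient multi-reporter transfection; 24 h compound exposure; gain or loss of signal fitted bidirectionally relative to DMSO.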
# [16] = ATG_FoxO_CIS: Attagene CIS-FACTORIAL HepG2 Assay for human Forkhead box O (FoxO) (AID 2282943); conditions: HepG2 Attagene cis-reporter, FoxO element, mRNA; actives raise or lower the signal
# Outline: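 Human hepatoma HepG2 cells carry transiently introduced reporter transcription units controlled by cis promoter elements. Chemical treatment lasted 24 h, and mRNA signal was compared with DMSO.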
# [17] = ATG_GATA_CIS: Attagene CIS-FACTORIAL HepG2 Assay for human GATA Binding Protein (AID 2282944); conditions: HepG2 GATA cis-element reporter, Attagene multiplex mRNA; actives raise or lower the signal
# Outline: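 HepG2 cells transiently transfected with multiplexed cis-element reporter units reflecting endogenous transcription factor activity; reporter mRNA measured after 24 h dosing by RT-PCR, 6-FAM labeling, HpaI digestion and capillary electrophoresis. Bidirectional fitting versus DMSO baseline.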
# [18] = ATG_GLI_CIS: Attagene CIS-FACTORIAL HepG2 Assay for human Zinc Finger Protein GLI1 (AID 2282945); conditions: HepG2, Attagene cis-factorial reporter mRNA, GLI element; actives raise or lower the signal
# Outline: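 Bidirectional curve fits relative to DMSO, using reporter mRNA levels from RT-PCR plus capillary electrophoresis. Cells were HepG2 transiently carrying cis-regulated reporter constructs, harvested 24 h after dosing.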
# [19] = target: Hepatocyte nuclear factor 3-beta (Homo sapiens) (UniProt Q9Y261); assay: ATG_FoxA2_CIS: Attagene CIS-FACTORIAL HepG2 Assay for human Forkhead box A2 (FOXA2) (AID 2282942); conditions: HepG2 cis-reporter transcription factor activity, 24 h; actives raise or lower the signal
# Chain of Hepatocyte nuclear factor 3-beta (Homo sapiens) (Q9Y261 whole entry, looked up): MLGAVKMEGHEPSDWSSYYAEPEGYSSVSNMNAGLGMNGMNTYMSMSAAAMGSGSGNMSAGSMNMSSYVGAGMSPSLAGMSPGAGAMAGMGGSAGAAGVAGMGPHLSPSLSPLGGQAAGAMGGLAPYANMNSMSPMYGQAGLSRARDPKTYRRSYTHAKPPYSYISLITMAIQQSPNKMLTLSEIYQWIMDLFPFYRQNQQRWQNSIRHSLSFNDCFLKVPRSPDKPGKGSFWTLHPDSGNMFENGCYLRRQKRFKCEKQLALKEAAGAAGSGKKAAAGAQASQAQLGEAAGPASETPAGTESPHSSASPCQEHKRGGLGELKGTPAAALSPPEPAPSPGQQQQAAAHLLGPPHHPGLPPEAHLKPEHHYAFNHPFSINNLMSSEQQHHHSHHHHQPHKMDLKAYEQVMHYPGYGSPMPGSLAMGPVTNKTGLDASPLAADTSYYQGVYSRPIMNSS
# Outline: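 In transiently transfected human HepG2 cells, promoter-driven reporter mRNA levels after 24 h chemical exposure are determined via RT-PCR with capillary electrophoresis. DMSO serves as baseline for bidirectional fitting.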
# [20] = ATG_CMV_CIS: Attagene CIS-FACTORIAL HepG2 Assay for human CMV (Internal Marker) (AID 2282928); conditions: HepG2 CMV promoter reporter, transcription factor profiling; actives raise or lower the signal;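 also: endpoint acts as a background internal control marker rather than a target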
# Outline: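 Readout: fluorescent reporter cDNA fragments separated by capillary electrophoresis after RT-PCR and HpaI cut. Cells: HepG2 carrying transfected cis-promoter reporter constructs, dosed 24 h. Endpoint serves as background internal-marker control, fit bidirectionally versus DMSO.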
structure (smiles),measurement,setting,value
O=C(C(Cl)Cl)N1CCOC12CCCCC2,outcome,[1],inactive
same,outcome,[2],inactive
same,AC50,[3],12 µM (active)
same,outcome,[4],inactive
same,AC50,[5],69.1 µM (active)
same,outcome,[6],inactive
same,outcome,[7],inactive
same,outcome,[8],inactive
same,outcome,[9],inactive
same,outcome,[10],inactive
same,outcome,[11],inactive
same,AC50,[12],19.3 µM (active)
same,outcome,[13],inactive
same,outcome,[14],inactive
same,outcome,[15],inactive
same,outcome,[16],inactive
same,outcome,[17],inactive
same,outcome,[18],inactive
NNC(=O)c1cccc(C(=O)NN)c1,outcome,[1],inactive
same,outcome,[2],inactive
same,outcome,[3],inactive
same,outcome,[4],inactive
same,outcome,[5],inactive
same,outcome,[7],inactive
same,outcome,[8],inactive
same,outcome,[9],inactive
same,outcome,[10],inactive
same,outcome,[11],inactive
same,outcome,[12],inactive
same,outcome,[13],inactive
same,outcome,[14],inactive
same,outcome,[15],inactive
same,outcome,[19],inactive
same,outcome,[16],inactive
same,outcome,[17],inactive
same,outcome,[18],inactive
CCCCCCCCCCC=CC#N,outcome,[1],inactive
same,outcome,[2],inactive
same,AC50,[20],100 µM (active)
same,AC50,[3],100 µM (active)
same,AC50,[5],111 µM (active)
same,outcome,[6],inactive
same,outcome,[7],inactive
same,outcome,[8],inactive
same,outcome,[9],inactive
same,outcome,[10],inactive
same,outcome,[12],inactive
same,outcome,[13],inactive
same,outcome,[14],inactive
same,outcome,[15],inactive
same,outcome,[16],inactive
same,outcome,[17],inactive
same,outcome,[18],inactive
O=C(Cl)c1cc(C(=O)Cl)cc(C(=O)Cl)c1,outcome,[1],inactive
same,outcome,[2],inactive
same,outcome,[20],inactive
same,outcome,[3],inactive
same,outcome,[5],inactive
same,outcome,[6],inactive
same,AC50,[7],125 µM (active)
same,outcome,[8],inactive
same,AC50,[10],138 µM (active)
same,outcome,[11],inactive
same,outcome,[12],inactive
same,outcome,[13],inactive
same,outcome,[14],inactive
same,outcome,[15],inactive
same,outcome,[19],inactive
same,outcome,[16],inactive
same,outcome,[17],inactive
same,outcome,[18],inactive
CCOC(=O)CC(C(C)=O)C(C)=O,outcome,[1],inactive
same,outcome,[2],inactive
same,outcome,[20],inactive
same,outcome,[3],inactive
same,outcome,[5],inactive
same,outcome,[7],inactive
same,outcome,[8],inactive
same,outcome,[9],inactive
same,outcome,[10],inactive
same,outcome,[11],inactive
same,outcome,[12],inactive
same,outcome,[13],inactive
same,outcome,[14],inactive
same,outcome,[15],inactive
same,outcome,[19],inactive
same,outcome,[16],inactive
same,outcome,[17],inactive
same,outcome,[18],inactive
C[Si](C)(CCCN)O[Si](C)(C)CCCN,outcome,[1],inactive
same,outcome,[2],inactive
same,outcome,[3],inactive
same,outcome,[4],inactive
same,outcome,[5],inactive
same,outcome,[6],inactive
same,outcome,[7],inactive
same,outcome,[8],inactive
same,outcome,[10],inactive
same,outcome,[11],inactive
same,outcome,[12],inactive
same,outcome,[13],inactive
same,outcome,[14],inactive
same,outcome,[15],inactive
same,outcome,[19],inactive
same,outcome,[16],inactive
same,outcome,[17],inactive
same,outcome,[18],inactive
Cc1oncc1C(=O)Nc1ccc(C(F)(F)F)cc1,outcome,[1],inactive
same,outcome,[2],inactive
same,outcome,[3],inactive
same,AC50,[4],8.59 µM (active)
same,AC50,[5],100 µM (active)
same,outcome,[6],inactive
same,AC50,[7],127 µM (active)
same,outcome,[8],inactive
same,outcome,[10],inactive
same,outcome,[11],inactive
same,outcome,[12],inactive
same,outcome,[13],inactive
same,AC50,[14],25.7 µM (active)
same,outcome,[15],inactive
same,outcome,[19],inactive
same,outcome,[16],inactive
same,outcome,[17],inactive
same,outcome,[18],inactive
C/C=C\C/C=C/CCCCCCCCOC(C)=O,outcome,[1],inactive
same,outcome,[2],inactive
same,outcome,[20],inactive
same,AC50,[3],122 µM (active)
same,AC50,[5],134 µM (active)
same,outcome,[6],inactive
same,AC50,[7],67.9 µM (active)
same,outcome,[8],inactive
same,outcome,[9],inactive
same,outcome,[10],inactive
same,outcome,[11],inactive
same,AC50,[12],100 µM (active)
same,outcome,[13],inactive
same,outcome,[14],inactive
same,outcome,[15],inactive
same,outcome,[19],inactive
same,outcome,[16],inactive
same,outcome,[18],inactive
